Among the data in PubChem BioAssay (EPA / NIEHS) are outcome and AC50 values, retold here.

Read-out in experiment [1]: Monocyte Chemoattractant Protein-1 (MCP1), CCL2 (gene 6347)
Nature of the experiment: BSK_BF4T_MCP1: BioMAP Diversity Plus: BF4T Assay for Monocyte Chemoattractant Protein-1 (MCP1) Biomarker Activity (AID 2284259). The note with it: primary human bronchial epithelial cells with fibroblasts. In short, it runs like this:
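Co-culture of bronchial epithelial cells and dermal fibroblasts dosed with chemical; MCP-1 measured by ELISA 24 h later. Activity fitted in positive direction versus DMSO; cytotoxicity checked by SRB staining in parallel cultures.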

Read-out in experiment [2]: CD90, THY1 (gene 7070)
Nature of the experiment: BSK_BF4T_CD90: BioMAP Diversity Plus: BF4T Assay for CD90 Biomarker Activity (AID 2284262). The note with it: primary human bronchial epithelial cells with fibroblasts. The method in brief:
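Co-culture of human bronchial epithelial cells and dermal fibroblasts, 24 h compound exposure. Cell-surface CD90 measured by ELISA relative to DMSO; parallel SRB total-protein staining for cytotoxicity.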

Read-out in experiment [3]: Interleukin-1 alpha (IL1a), IL1A (gene 3552)
Nature of the experiment: BSK_BF4T_IL1a: BioMAP Diversity Plus: BF4T Assay for Interleukin-1 alpha (IL1a) Biomarker Activity (AID 2284264). The settings on record: primary human bronchial epithelial cells with fibroblasts. The method in brief: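 Human bronchial epithelial cells co-cultured with dermal fibroblasts, dosed and read at 24 h. Secreted/surface IL-1α quantified by ELISA; gain-of-signal fitted relative to DMSO baseline. Parallel SRB total-protein staining tracked cytotoxicity.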

Read-out in experiment [4]: Decorin, DCN (gene 1634)
Kind of experiment: BSK_MyoF_Decorin: BioMAP Diversity Plus: MyoF Assay for Decorin Biomarker Activity (AID 2284265). The note with it: primary human lung fibroblasts. In short, it runs like this: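 Lung fibroblast cultures, 24 h chemical exposure. Decorin by ELISA, positive fitting direction, DMSO baseline.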

Read-out in experiment [5]: KRT18 (gene 3875)
Nature of the experiment: BSK_BF4T_Keratin818: BioMAP Diversity Plus: BF4T Assay for Keratin 818 Biomarker Activity (AID 2284266). The note with it: primary human bronchial epithelial cells with fibroblasts. The method in brief:
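Co-culture of human bronchial epithelial cells and dermal fibroblasts, chemical exposure 24 h. Keratin 8/18 measured by ELISA; positive-direction fit vs DMSO. SRB total protein run in parallel cultures for cytotoxicity.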

The nature of experiment [6]: BSK_MyoF_SRB: Viability Assessment in the BioMAP Diversity Plus: MyoF Assay (AID 2284267).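 Also: total protein by SRB absorbance in parallel cultures as cytotoxicity measure.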 The note with it: primary human lung fibroblasts. The method in brief: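 Read-out is SRB absorbance at 560 nm, reflecting total protein in parallel lung fibroblast cultures harvested 24 h after compound addition. Cells were TCA-fixed (10%) and stained with 0.1% SRB; activity is referenced to DMSO.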

Read-out in experiment [7]: Matrix Metallopeptidase 1 (MMP1), MMP1 (gene 4312)
Nature of the experiment: BSK_MyoF_MMP1: BioMAP Diversity Plus: MyoF Assay for Matrix Metallopeptidase 1 (MMP1) Biomarker Activity (AID 2284268). The settings on record: primary human lung fibroblasts. In short, it runs like this:
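MMP1 measured by ELISA 24 h after dosing primary human lung fibroblasts; cytotoxicity checked in parallel cultures by sulforhodamine B total-protein staining read at 560 nm.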

Read-out in experiment [8]: Matrix Metallopeptidase 1 (MMP1), MMP1 (gene 4312)
Kind of experiment: BSK_BF4T_MMP1: BioMAP Diversity Plus: BF4T Assay for Matrix Metallopeptidase 1 (MMP1) Biomarker Activity (AID 2284270). The settings on record: primary human bronchial epithelial cells with fibroblasts. In short, it runs like this:
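Co-culture of human bronchial epithelial cells and dermal fibroblasts; MMP-1 levels measured by ELISA 24 hours after chemical dosing, relative to DMSO. Cytotoxicity checked in parallel cultures by SRB total-protein staining.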

Read-out in experiment [9]: Tissue plasminogen activator (tPA), PLAT (gene 5327)
Nature of the experiment: BSK_BF4T_tPA: BioMAP Diversity Plus: BF4T Assay for Tissue plasminogen activator (tPA) Biomarker Activity (AID 2284272). The note with it: primary human bronchial epithelial cells with fibroblasts. The method in brief:
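tPA level quantified by ELISA at 24 h post-treatment in bronchial epithelial/dermal fibroblast co-cultures, gain of signal scored against DMSO baseline. Parallel cultures stained with 0.1% SRB (560 nm) to flag overt cytotoxicity.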

Read-out in experiment [10]: Plasminogen Activator Inhibitor-1 (PAI1), SERPINE1 (gene 5054)
Nature of the experiment: BSK_BF4T_PAI1: BioMAP Diversity Plus: BF4T Assay for Plasminogen Activator Inhibitor-1 (PAI1) Biomarker Activity (AID 2284273). The settings on record: primary human bronchial epithelial cells with fibroblasts. The method in brief:
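Co-culture of human bronchial epithelial cells and dermal fibroblasts exposed to compound for 24 h. PAI-1 measured by ELISA; activity fitted in positive direction versus DMSO. Parallel SRB staining assessed overt cytotoxicity.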

Structures are written as SMILES. Several values for one entry are separate records, joined by “and”; a condition that tells them apart may be missing. Identical values can stand only once. More than one record can exist for a structure, and the calls need not agree. Activity calls are given as the source filed them. The calls were made as follows: active = hit-call score of the fitted dose curve at least 0.9, where 1 is the maximum; inactive = score below 0.9.

For the compound `CN(Cc1cnc2nc(N)nc(N)c2n1)c1ccc(C(=O)N[C@@H](CCC(=O)O)C(=O)O)cc1`, the outcome in experiment [1], in experiment [2], in experiment [3], in experiment [4], in experiment [5] and in [6] was inactive. The outcome in experiment [7], in [8], in [9] and in [10] was inactive.

For `O=C1c2ccc(O)c(O)c2C(=O)c2c(O)ccc(O)c21`, the outcome in experiment [4], in [6] and in experiment [7] was inactive.

Consider `NC(=NCCCCCCN=C(N)/N=C(\N)Nc1ccc(Cl)cc1)/N=C(\N)Nc1ccc(Cl)cc1`, for which the AC50 (commonly the concentration giving half of the maximal activity seen) in [4] was 9.05 µM (active); in experiment [6], 4.76 µM (active); in experiment [7], 9 µM (active).

As for `O=C(O)CCC(F)(F)C(F)(F)C(F)(F)C(F)(F)C(F)(F)F`, the result in [1], in experiment [2], in experiment [3], in experiment [4], in [5] and in experiment [6] was inactive. In addition, the outcome in experiment [7], in experiment [8], in experiment [9] and in experiment [10] was inactive.

Consider `O=C1OC2(c3ccccc31)c1cc(I)c(O)c(I)c1Oc1c2cc(I)c(O)c1I`, for which the half-maximal activity concentration (AC50) was 2.56 µM (active) in experiment [4] and 0.605 µM (active) in experiment [7]. For the same compound, the result in [6] was inactive.

With `O=S(=O)(O)C(F)(F)C(F)(F)C(F)(F)C(F)(F)C(F)(F)C(F)(F)C(F)(F)C(F)(F)C(F)(F)C(F)(F)F`, the result in [1], in [2], in [3], in experiment [4], in experiment [5] and in experiment [6] was inactive. Also, the result in [7], in [8], in experiment [9] and in [10] was inactive. Also, in [9], the AC50 is 2.39 µM (active).

With `COc1cc(OC)nc(NC(=O)NS(=O)(=O)Nc2ccccc2C(=O)N(C)C)n1`, the result in experiment [4], in experiment [6] and in experiment [7] was inactive.

As to `C=CC(=C)CC/C=C(\C)CCC=C(C)C`, the result in [4], in [6] and in experiment [7] was inactive.

For the compound `CC1=NN(c2ccccc2)C(=O)C1`, the outcome in experiment [4], in experiment [6] and in [7] was inactive.

On to `COc1cccc(O)c1`, for which the result in [4], in [6] and in experiment [7] was inactive.

`O=C(O)C(F)(F)OC(F)(F)C(F)(F)OC(F)(F)C(F)(F)OC(F)(F)C(F)(F)C(F)(F)C(F)(F)F`: the AC50 was 7.5 µM (active) in experiment [1]; 14.6 µM (active) in experiment [2]; 11 µM (active) and 13.4 µM (active) in [3]; 17.3 µM (active) in [4]; 14.6 µM (active) and 7.97 µM (active) in experiment [5]; 13 µM (active) and 9.16 µM (active) in experiment [6]. Further, the AC50 in experiment [9] is 8.23 µM (active) and 8.02 µM (active); in experiment [10] it was 19.1 µM (active) and 16.2 µM (active). In addition, the result in experiment [1], in experiment [2], in [4], in experiment [7] and in experiment [8] was inactive.

For the compound `CCOC(=O)CN[C@@H](C(=O)N1CC[C@H]1C(=O)NCc1ccc(/C(N)=N/O)cc1)C1CCCCC1`, the result in experiment [4], in experiment [6] and in [7] was inactive.

On to `C=CC(=O)OCCC(F)(F)C(F)(F)C(F)(F)C(F)(F)C(F)(F)C(F)(F)C(F)(F)C(F)(F)F`, for which the result in experiment [1], in experiment [2], in [3], in experiment [4], in experiment [5] and in experiment [6] was inactive. In addition, the result in [7], in experiment [8], in experiment [9] and in [10] was inactive.

As for `C=COC(=O)C(C)(C)CCCCCC`, the concentration at half-maximal activity (AC50) in [4] is 31.7 µM (active); in experiment [6], 30.9 µM (active). The outcome in experiment [7] was inactive.

For `Cc1cccc2c1ccc1ccccc12`, the outcome in [4], in experiment [6] and in experiment [7] was inactive.

As for `COCN(COC)c1nc(N(COC)COC)nc(N(COC)COC)n1`, the result in experiment [4], in experiment [6] and in experiment [7] was inactive.

Consider `CCCCCc1ccc(O)cc1`, for which the result in experiment [4] was inactive. Besides, the AC50 was 28.7 µM (active) in experiment [6] and 36.6 µM (active) in experiment [7].

For the compound `CC(C)(C)c1ccc(O)c(O)c1`, the outcome in [4] and in experiment [7] was inactive. Moreover, the AC50 in experiment [6] was 33.5 µM (active).

For the compound `C=CC(C)(CCC=C(C)C)OC(C)=O` (centres undefined), the result in experiment [4], in experiment [6] and in experiment [7] was inactive.

For the compound `O=C(NCc1ncc(C(F)(F)F)cc1Cl)c1c(Cl)cccc1Cl`, the result in experiment [4], in experiment [6] and in experiment [7] was inactive.
